Measurements as given in the supplement of paper PMC7669877.
± gives the uncertainty stated by the source.

System: Candidatus Liberibacter solanacearum in potato hairy roots
Assay: relative CLso titer (% of untreated control); higher = less inhibition of bacterial titer
Conditions: 10 µM; 72 h
Experimental: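 Primary screen of ~220 Spectrum collection (MicroSource) compounds at 10 µM (0.1% DMSO) on Candidatus Liberibacter solanacearum-infected potato hairy roots in multi-well plates (Gamborg B-5 medium, vacuum infiltrated, 21 °C, dark, 72 h). CLso titer was measured by qPCR of 16S rDNA normalised to potato RPL2 (2^-ddCq), pairwise-standardised against untreated controls, averaged over two biological replicates and expressed as % of untreated.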

Compared with CCOC(=O)c1cccc(N)c1, CCCNC(=O)NS(=O)(=O)c1ccc(Cl)cc1 is lower in “relative CLso titer” value: 113 ± 8.9% for the first, 38.9 ± 4.5% for the second.

First: C[C@@H]1C[C@H]2[C@@H]3CCC4=CC(=O)C=C[C@]4(C)[C@@]3(F)[C@@H](O)C[C@]2(C)[C@@]1(O)C(=O)CO
Second: CC(=O)OCC(=O)[C@H]1CC[C@H]2[C@@H]3CCC4=CC(=O)CC[C@]4(C)[C@H]3CC[C@]12C
The “relative CLso titer” value of the first is higher: 196 ± 16% for the first, 104 ± 18% for the second.

COc1cc(NS(=O)(=O)c2ccc(N)cc2)nc(OC)n1 and Nc1ccc(S(=O)(=O)c2ccc(N)cc2)cc1 are within error of each other in “relative CLso titer” value: 96 ± 21% for the first, 94.3 ± 19% for the second.

Going from CC1=C(C(=O)O)N2C(=O)[C@@H](NC(=O)[C@H](N)c3ccc(O)cc3)[C@H]2SC1 to CC1=C(C(=O)O)N2C(=O)[C@@H](NC(=O)[C@H](N)c3ccccc3)[C@H]2SC1, the “relative CLso titer” value rises from 49.7 ± 6.2% to 87.1 ± 16%.

Clc1ccccc1C(c1ccccc1)(c1ccccc1)n1ccnc1 and CN(C)CCOC(c1ccccc1)c1ccccc1 are within error of each other in “relative CLso titer” value: 65.3 ± 14% for the first, 55.8 ± 26% for the second.

CC(=O)N[C@@H](CS)C(=O)O and O=C(O)CCC(=O)Nc1ccc(S(=O)(=O)Nc2nccs2)cc1 are within error of each other in “relative CLso titer” value: 55.7 ± 25% for the first, 100 ± 28% for the second.

O=C(c1ccc(OCCN2CCCCC2)cc1)c1c(-c2ccc(O)cc2)sc2cc(O)ccc12 and O=C(O)c1cc(-c2ccc(F)cc2F)ccc1O are within error of each other in “relative CLso titer” value: 93 ± 3.9% for the first, 115 ± 58% for the second.

First: Cn1c([N+](=O)[O-])cnc1COC(N)=O
Second: CO/N=C(\C(=O)N[C@@H]1C(=O)N2C(C(=O)O)=C(COC(N)=O)CS[C@H]12)c1ccco1
The “relative CLso titer” value of the first is lower: 81.53 ± 0.13% for the first, 149 ± 29% for the second.

Cn1nnnc1SCC1=C(C(=O)O)N2C(=O)[C@@H](NC(=O)[C@H](OC=O)c3ccccc3)[C@H]2SC1 and CC1=C(C(=O)O)N2C(=O)[C@@H](NC(=O)[C@H](N)C3=CCC=CC3)[C@H]2SC1 are within error of each other in “relative CLso titer” value: 86.7 ± 26% for the first, 114 ± 86% for the second.

Nc1ccn([C@@H]2O[C@H](CO)[C@@H](O)[C@@H]2O)c(=O)n1 and Nc1ncnc2c1ncn2[C@@H]1O[C@H](CO)[C@@H](O)[C@H]1O are within error of each other in “relative CLso titer” value: 83.2 ± 46% for the first, 51.4 ± 22% for the second.

Going from Cc1cc(O)cc(C)c1Cl to CN(C)CCCN1c2ccccc2Sc2ccc(Cl)cc21, the “relative CLso titer” value rises from 30.8 ± 2.8% to 46.9 ± 8.8%.

Compared with Clc1ccc(COC(Cn2ccnc2)c2ccc(Cl)cc2Cl)cc1 (stereo not given), CN(C)CCOC(c1ccc(Cl)cc1)c1ccccn1 (stereo not given) is lower in “relative CLso titer” value: 101 ± 35% for the first, 35.2 ± 4.8% for the second.

Oc1ncnc2[nH]ncc12 and O=C1NS(=O)(=O)c2ccccc21 are within error of each other in “relative CLso titer” value: 82.5 ± 30% for the first, 73.2 ± 19% for the second.

Going from O=C(O)CCC(=O)OC[C@@H](NC(=O)C(Cl)Cl)[C@H](O)c1ccc([N+](=O)[O-])cc1 to CCCCCCCCCCCCCCCC(=O)OC[C@@H](NC(=O)C(Cl)Cl)[C@H](O)c1ccc([N+](=O)[O-])cc1, the “relative CLso titer” value rises from 49.1 ± 3.2% to 79.3 ± 10%.

CC12CCC(CC1=O)C2(C)C (stereo not given) and CC1(C)OC(=O)NC1=O are within error of each other in “relative CLso titer” value: 97 ± 38% for the first, 65.8 ± 3.9% for the second.

Compared with COC(=O)C1=C(C)NC(C)=C(C(=O)OCCN(C)Cc2ccccc2)C1c1cccc([N+](=O)[O-])c1 (stereo not given), NS(=O)(=O)c1cc(C2(O)NC(=O)c3ccccc32)ccc1Cl (stereo not given) is lower in “relative CLso titer” value: 121 ± 15% for the first, 58.5 ± 3.2% for the second.

C=C1c2cccc(O)c2C(=O)C2=C(O)[C@]3(O)C(=O)C(C(N)=O)=C(O)[C@@H](N(C)C)[C@@H]3[C@@H](O)[C@H]12 and CC[C@H]1OC(=O)[C@H](C)[C@@H](O[C@H]2C[C@@](C)(OC)[C@@H](O)[C@H](C)O2)[C@H](C)[C@@H](O[C@@H]2O[C@H](C)C[C@H](N(C)C)[C@H]2O)[C@](C)(O)C[C@@H](C)C(=O)[C@H](C)[C@@H](O)[C@]1(C)O are within error of each other in “relative CLso titer” value: 79.1 ± 26% for the first, 197 ± 120% for the second.

O=C(O)CN(CCN(CC(=O)O)CC(=O)O)CC(=O)O and CC(=O)N(O)CCCCCNC(=O)CCC(=O)N(O)CCCCCNC(=O)CCC(=O)N(O)CCCCCN are within error of each other in “relative CLso titer” value: 228 ± 120% for the first, 210 ± 59% for the second.

Going from C[C@@H]1NC(=O)[C@@H](N)CNC(=O)[C@H](C2CCNC(=N)N2)NC(=O)/C(=C/NC(N)=O)NC(=O)[C@H](CNC(=O)CC(N)CCCN)NC1=O.N=C1NCCC([C@@H]2NC(=O)/C(=C/NC(N)=O)NC(=O)[C@H](CNC(=O)CC(N)CCCN)NC(=O)[C@H](CO)NC(=O)[C@@H](N)CNC2=O)N1 (stereo not given in full) to C[C@H]1O[C@@H](O[C@H]2[C@@H](O)C[C@H](O[C@H]3[C@@H](O)C[C@H](O[C@H]4CC[C@@]5(C)[C@H](CC[C@@H]6[C@@H]5C[C@@H](O)[C@]5(C)[C@@H](C7=CC(=O)OC7)CC[C@]65O)C4)O[C@@H]3C)O[C@@H]2C)C[C@H](O)[C@@H]1O, the “relative CLso titer” value rises from 63.2 ± 9.8% to 86.7 ± 7.9%.

First: Cn1c(=O)c2c(ncn2CC(O)CO)n(C)c1=O (stereo not given)
Second: O=C(O)c1ccccc1C(=O)Nc1ccc(S(=O)(=O)Nc2nccs2)cc1
The “relative CLso titer” value of the first is higher: 128 ± 10% for the first, 102 ± 3.3% for the second.
